The source of these data is PubChem BioAssay (NCI).

This is part of a sample that, as a whole, favours compounds with a hit. Of some 83,000 tested, about 20% had one in any assay.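 Single-dose data. Exposure time 48 hours. Values below 10 considered active.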 Unmarked numbers belong to inactive results. Calls of active or inactive are those of the source.

Among the test systems are HCT-15 colon; HT29 colon; SNB-75 CNS; SNB-19 CNS; U251 CNS; PC-3 prostate; SK-MEL-5 melanoma; UACC-62 melanoma; LOX IMVI melanoma; SK-MEL-28 melanoma; SK-MEL-2 melanoma; EKVX NSCLC; SN12C renal; UO-31 renal; TK-10 renal; ACHN renal; CAKI-1 renal; CCRF-CEM leukemia; MOLT-4 leukemia.
Holding throughout (assay): NCI-60 one-dose screen, 48 h (100 = growth as untreated, 0 = no growth, -100 = all killed)
Common to all, as to conditions: 10 µM unless noted

On to `O=C(O)c1ccc(-c2nn(-c3ccc(C(F)(F)F)cc3)cc2CNc2ccc(Oc3ccccc3)cc2)cc1`, for which the growth in the assay on HCT-15 colon is 43.2%; in the assay on HT29 colon, 67%; with SNB-75 CNS, 80.6%; in the assay with SNB-19 CNS, 82.7%; in the assay with U251 CNS it was 67%; in the assay on PC-3 prostate, 90.6%. Further, the growth with SK-MEL-5 melanoma is 78.9%; in the assay on UACC-62 melanoma, 77.5%; with LOX IMVI melanoma it was 82.5%; with SK-MEL-28 melanoma, 89.1%; with SK-MEL-2 melanoma, 90%; with EKVX NSCLC, 66.9%. For the same compound, the growth in the assay on SN12C renal is 78.2%; in the assay on UO-31 renal, 60.1%; in the assay with TK-10 renal, 98.3%; with ACHN renal it was 65.9%; in the assay with CAKI-1 renal it was 91.8%; in the assay with CCRF-CEM leukemia, 76.7%. Besides, the growth with MOLT-4 leukemia is 67.6%.

As for `COC(=O)/C=C1\S/C(=N\NC(=O)c2cc3ccc2/C=C\c2ccc(cc2)/C=C\3)N(Cc2ccccc2)C1=O`, the growth was 27.8% in the assay on HCT-15 colon; 12.4% with HT29 colon; 51.2% in the assay with SNB-75 CNS; 56.9% in the assay on SNB-19 CNS; 55% in the assay with U251 CNS; 17.8% in the assay on PC-3 prostate. For the same compound, the growth is 82.3% in the assay with SK-MEL-5 melanoma; 51.9% in the assay with UACC-62 melanoma; 6.21% (active) with LOX IMVI melanoma; 101% with SK-MEL-28 melanoma; 85.6% in the assay with SK-MEL-2 melanoma; 77.7% in the assay on EKVX NSCLC. In addition, the growth in the assay with SN12C renal was 61.2%; in the assay on UO-31 renal, 45%; with TK-10 renal, 95.5%; in the assay on ACHN renal it was 46.1%; in the assay on CAKI-1 renal it was 65.8%; in the assay on CCRF-CEM leukemia it was 3.83% (active). In addition, in the assay with MOLT-4 leukemia, the growth is 1.09% (active).

For `O=C(c1nc2ccccc2[nH]1)C1C(c2ccc(Cl)cc2)C2CC3CCCC[C@H]3N2[C@@]12C(=O)Nc1cc(Cl)ccc12` (stereo partly drawn), the growth with HCT-15 colon was 30.2%; with HT29 colon, 26%; in the assay with SNB-75 CNS it was 34.4%; in the assay on SNB-19 CNS it was 59%; with U251 CNS it was 49.3%; with PC-3 prostate it was 31.9%. Further, the growth was 50.1% in the assay on SK-MEL-5 melanoma; 59.3% in the assay on UACC-62 melanoma; 35% with LOX IMVI melanoma; 72% in the assay with SK-MEL-28 melanoma; 66.7% in the assay on SK-MEL-2 melanoma; 34.5% in the assay with EKVX NSCLC. The growth in the assay with SN12C renal was 48%; in the assay on UO-31 renal it was 20.1%; in the assay with TK-10 renal it was 46.4%; in the assay on ACHN renal it was 40.5%; with CAKI-1 renal it was 20.6%; in the assay with CCRF-CEM leukemia it was 30.2%. In the assay on MOLT-4 leukemia, the growth was 7.41% (active).

In the case of `O=C1Nc2cc(-c3cccc([N+](=O)[O-])c3)ccc2/C1=C/c1ccc[nH]1`, the growth in the assay with HCT-15 colon is 28%; in the assay on HT29 colon it was 91.1%; with SNB-75 CNS it was 64.6%; in the assay with SNB-19 CNS, 101%; with U251 CNS, 98.8%; in the assay with PC-3 prostate, 86.8%. Further, the growth in the assay on SK-MEL-5 melanoma was 70.3%; in the assay on UACC-62 melanoma, 83.9%; in the assay with LOX IMVI melanoma, 90%; in the assay on SK-MEL-28 melanoma, 106%; in the assay on SK-MEL-2 melanoma, 88.1%; in the assay with EKVX NSCLC it was 29.8%. The growth was 101% with SN12C renal; 68.6% in the assay with UO-31 renal; 65.6% in the assay with TK-10 renal; 92.3% in the assay on ACHN renal; 80.9% with CAKI-1 renal; 91.5% in the assay on CCRF-CEM leukemia. The growth in the assay with MOLT-4 leukemia is 97.4%.

Turning to `CC(C)(C)CC(C)(C)n1nnnc1C(NC12CC3CC(CC(C3)C1)C2)c1ccccc1` (stereo not drawn), the growth in the assay on HCT-15 colon is 84.5%; in the assay on HT29 colon, 79.9%; in the assay with SNB-75 CNS, 80.5%; in the assay on SNB-19 CNS, 90.5%; in the assay on U251 CNS it was 89.4%; in the assay with PC-3 prostate, 77.6%. Also, the growth is 88.9% in the assay on SK-MEL-5 melanoma; 69.2% in the assay with UACC-62 melanoma; 87.6% in the assay with LOX IMVI melanoma; 99.6% with SK-MEL-28 melanoma; 95.8% in the assay on SK-MEL-2 melanoma; 84.9% in the assay with EKVX NSCLC. For the same compound, the growth with SN12C renal was 88.8%; in the assay on UO-31 renal, 81.6%; with TK-10 renal it was 94.9%; in the assay with ACHN renal it was 95.8%; in the assay with CAKI-1 renal, 83.1%; in the assay on CCRF-CEM leukemia, 83.5%. Moreover, the growth in the assay on MOLT-4 leukemia is 90%.

`Cn1ccnc1C(=O)/C=C/c1ccc(CC(=O)Nc2ccc(Cl)cc2)cc1`: the growth in the assay on HCT-15 colon was 5.48% (active); with HT29 colon, 3.03% (active); in the assay on SNB-75 CNS it was 11.8%; with SNB-19 CNS it was 6.66% (active); in the assay with U251 CNS, 6.28% (active); in the assay with PC-3 prostate, 32.7%. The growth in the assay on SK-MEL-5 melanoma is 33.3%; in the assay with UACC-62 melanoma it was 35%; in the assay with LOX IMVI melanoma, 13.1%; with SK-MEL-28 melanoma, 70.9%; in the assay on SK-MEL-2 melanoma it was 89.7%; with EKVX NSCLC, 40.6%. The growth was 2.21% (active) with SN12C renal; 23.3% in the assay on UO-31 renal; 27% in the assay on TK-10 renal; 49.8% in the assay with ACHN renal; 34.7% in the assay with CAKI-1 renal; 4.18% (active) in the assay with CCRF-CEM leukemia. The growth in the assay with MOLT-4 leukemia is 5.64% (active).

As for `CC(=O)N1c2ccccc2NC2=C(C(=O)NC2(C)C)C1c1ccco1` (stereo not drawn), the growth was 93.1% in the assay on HCT-15 colon; 92.5% with HT29 colon; 73.5% in the assay with SNB-75 CNS; 81.2% in the assay on SNB-19 CNS; 96.5% in the assay with U251 CNS; 54.6% in the assay with PC-3 prostate. For the same compound, the growth was 64.6% with SK-MEL-5 melanoma; 66.5% with UACC-62 melanoma; 86.4% in the assay with LOX IMVI melanoma; 75.2% with SK-MEL-28 melanoma; 84.2% with SK-MEL-2 melanoma; 95.8% in the assay with EKVX NSCLC. Moreover, the growth with SN12C renal was 99.1%; in the assay on UO-31 renal, 85.2%; with TK-10 renal it was 98.4%; with ACHN renal, 107%; with CAKI-1 renal, 90.3%; with CCRF-CEM leukemia, 80.6%. Also, the growth in the assay on MOLT-4 leukemia was 96.5%.
